Results published in PubChem BioAssay (NCI).
The panel holds about 79,000 compounds, 15% with a hit somewhere; the sample as a whole holds those more often. Active and inactive are the calls of the source. Rule as the data show it: active = growth inhibition above about 70%; inactive = the rest.

Assays:
[1] = NCI Yeast Anticancer Drug Screen. Data for the rad50 strain (AID 155);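 also: 0% = growth of vehicle-only cultures of the same strain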; conditions: S. cerevisiae rad50 strain growth inhibition; at 50.0 µM; stronger effect = higher value
Method in brief: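 Growth of the mutant yeast was measured after compound exposure and referenced to vehicle-treated cultures.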

[2] = NCI Yeast Anticancer Drug Screen. Data for the mec2-1 strain (AID 157); conditions: S. cerevisiae mec2-1 strain, at 50.0 µM, stronger effect = higher value
Method in brief: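 Yeast mec2-1 mutant treated with compound. Readout: growth inhibition vs vehicle controls.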

[3] = NCI Yeast Anticancer Drug Screen. Data for the sgs1 mgt1 strain (AID 161);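 also: 0% = growth of cultures given vehicle only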; conditions: S. cerevisiae sgs1 mgt1 strain, at 50.0 µM, stronger effect = higher value
Method in brief: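 Test agents were incubated with a DNA-repair-mutant yeast strain. Growth was then read and compared against vehicle-treated controls.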

[4] = NCI Yeast Anticancer Drug Screen. Data for the cln2 rad14 strain (AID 165);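 also: 0% = growth equal to vehicle treated cultures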; conditions: S. cerevisiae cln2 rad14 strain, at 50.0 µM, stronger effect = higher value
Method in brief: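 cln2 rad14 yeast strain; compound exposure; growth inhibition read vs vehicle controls.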

[5] = NCI Yeast Anticancer Drug Screen. Data for the bub3 strain (AID 167); conditions: S. cerevisiae bub3 mutant strain, at 50.0 µM, stronger effect = higher value
Method in brief: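 Whole-cell yeast assay. The mutant strain was incubated with compounds, and growth inhibition was determined by comparison with vehicle-treated cells.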

[6] = NCI Yeast Anticancer Drug Screen. Data for the mlh1 rad18 strain (AID 175); conditions: S. cerevisiae mlh1 rad18 strain growth inhibition; at 50.0 µM; stronger effect = higher value
Method in brief: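 Yeast w/ defined DNA-repair lesions; compound exposure; growth vs vehicle controls → % inhibition.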

Measured: growth inhibition

COc1cc(C2SCCCCCCCCCCSC(c3ccc(O)c(OC)c3)SCCCCCCCCCCS2)ccc1O (configuration not stated)
inactive: [1] -24.6% | [2] -24.8% | [3] -29.2% | [4] -18.9% | [5] -30.2% | [6] -6.9%

Clc1ccccc1C1Nc2ccccc2S1 (configuration not stated)
inactive: [1] 39.7% | [2] 17.6% | [3] 48.2% | [4] -7.75% | [5] 13.3% | [6] 38.2%

COc1ccc(/C=C/c2onc3c(=O)n(C)nc(-c4ccccc4)c23)cc1
inactive: [1] -22.4% | [2] -25.1% | [3] -9.2% | [4] -11.4% | [5] -2.55% | [6] -26.2%

Cc1ccc(S(=O)(=O)OCC2C(COS(=O)(=O)c3ccc(C)cc3)C3CCC2C2C3C3C2C2(C)C(=O)C3(C)C(c3ccccc3)=C2c2ccccc2)cc1 (configuration not stated)
inactive: [1] 0.35% | [2] -5.2% | [3] 4.2% | [4] -5.7% | [5] -5.5% | [6] 12.3%

C=CCCCCCCCCCOC=O
inactive: [1] -12.1% | [2] -5.2% | [3] 1.25% | [4] -19.8% | [5] 34.3% | [6] 3.2%

CC(C)(C)SC(=S)SCC(=O)c1cc2ccccc2o1
inactive: [1] 35.7% | [2] 3.5% | [3] 41.4% | [4] 30.1% | [5] 40.8% | [6] 37.9%

COC(=O)c1cc(=O)c2c(=O)[nH]c(=O)[nH]c2[nH]1
inactive: [1] -3.65% | [2] -1.25% | [3] 2% | [4] -26.8% | [5] -8.6% | [6] 3.65%

O=S(=O)(Nc1ccccc1)c1cc(O)ccc1O
inactive: [1] -3.35% | [2] -11.2% | [3] -9.75% | [4] -12.1% | [5] -26.5% | [6] -9.85%

O=Cc1ccccc1COC(=O)c1cc(C(=O)OCc2ccccc2C=O)c(C(=O)OCc2ccccc2C=O)cc1C(=O)OCc1ccccc1C=O
inactive: [1] 13.9% | [2] 7.15% | [3] -14.2% | [4] -2.8% | [5] -4.9% | [6] 5.25%

Cl/C(=C\c1ccccc1)c1ccccc1
inactive: [1] 20.4% | [2] -6.55% | [3] -5.7% | [4] -42.5% | [5] 7.7% | [6] -6.55%

CCN(CC)CC(O)C=O (configuration not stated)
inactive: [1] 10.6% | [2] -6.7% | [3] -3.85% | [4] 3.85% | [5] -9.5% | [6] 6.7%

N#CC(C#N)=C(N)/C(C#N)=C\c1ccnc2ccccc12
inactive: [1] -28.9% | [2] -1.75% | [3] -3% | [4] 15.1% | [5] 0.65% | [6] -18.2%

CCO/C=C\C(OCC)OCC
inactive: [1] 3.55% | [2] -8.95% | [3] 3.1% | [4] -15.2% | [5] 18.2% | [6] -0.6%

Cc1cccc(C2=N/C(=C\c3c(O)ccc4ccccc34)C2=O)c1
inactive: [1] 6.55% | [2] 7.1% | [3] 0.9% | [4] 6.55% | [5] 10.9% | [6] -6.65%

CC(NC(=O)OCc1ccccc1)NC(=O)OC(C)(C)C (configuration not stated)
inactive: [1] -47% | [2] -63.5% | [3] -18.9% | [4] -13.2% | [5] -14.6% | [6] -26.8%

O=C(NCCN1CCNCC1)c1ccc(Cl)cc1
inactive: [1] 26.9% | [2] 40% | [3] 30.8% | [4] 63% | [5] 33.6% | [6] 40.2%

O=[N+]([O-])c1cccc(S/N=C/c2c(O)ccc3ccccc23)c1
active: [1] 98.5% | [2] 99.1% | [3] 99.2% | [4] 72.8% | [5] 98.5% | [6] 97.8%

O=C1C2(CCCC13N=NCC3c1ccccc1)N=NCC2c1ccccc1 (configuration not stated)
inactive: [1] 28.9% | [2] -19.1% | [3] -0.95% | [4] -4.9% | [5] 0.85% | [6] 38.5%

COc1cccc(OC)c1NC(=O)NCCCl
inactive: [1] -8.3% | [2] 14.6% | [3] 2.25% | [4] 50.8% | [5] 0.15% | [6] 14.4%

CSC1=Nc2cc3c(cc2C(=O)N2C[C@H](O)CC12)OCO3 (some centres not stated)
inactive: [1] -20.9% | [2] -25.5% | [3] -10.9% | [4] -34.2% | [5] -10.8% | [6] -6.3%

Cc1cc2nc(-c3ccccn3)c(-c3ccccn3)nc2cc1C
inactive: [1] 2.05% | [2] -18.9% | [3] 6.9% | [4] 20.1% | [5] -7.75% | [6] 21.4%

CCCCc1ccc(-n2c(C)nc3[nH]cc(C)c3c2=N)cc1
inactive: [1] -1.35% | [2] -10.9% | [3] -3.5% | [4] -1.75% | [5] -2.5% | [6] -3.75%

CC(C)(C)C(=O)C(C#N)C(=O)C(C)(C)C
inactive: [1] 8.75% | [2] -19.9% | [3] -7.45% | [4] 16.1% | [5] -19.9% | [6] -14.2%

CC1CCCC(C)(C)/C1=N/O (configuration not stated)
inactive: [1] 16.1% | [2] 20.2% | [3] 12.5% | [4] 12.8% | [5] 20.8% | [6] 6.7%

O=S1(=O)CC(N2CCOCC2)C2=C(O1)c1sc(-c3ccccc3)nc1CC2 (configuration not stated)
inactive: [1] -16.8% | [2] -7.45% | [3] 14.8% | [4] 14.3% | [5] -4.55% | [6] -3.95%

N=C(CN1CCCCC1)N1CCCCC1
inactive: [1] -2.5% | [2] -15.3% | [3] -5.15% | [4] -58.1% | [5] 10.2% | [6] 12.6%

CC(C)COP(C)(=O)C(N)(C(F)(F)F)C(F)(F)F (configuration not stated)
inactive: [1] 10.9% | [2] 8% | [3] 35.6% | [4] 25.8% | [5] 40.1% | [6] -12.4%

O=C1OC(c2ccc(Cl)cc2)=C/C1=C/c1ccccc1O
inactive: [1] -15.8% | [2] 4.75% | [3] -1.15% | [4] -47.7% | [5] -0.65% | [6] 5.05%

O=C(CCC(=O)Oc1ccccc1)Oc1ccccc1
inactive: [1] -15.9% | [2] -1.1% | [3] -31.6% | [4] 3.2% | [5] 28.3% | [6] 13.7%

CC(=O)Nc1ccc(OC2=CCN(C)CC2)cc1
inactive: [1] 0.75% | [2] -16.1% | [3] 8.85% | [4] 12.7% | [5] 11.1% | [6] -64.8%

O=C1C=C(Nc2cc(Cl)ccc2Cl)c2ccccc2C1=O
inactive: [1] 9.75% | [2] 4.25% | [3] -8.8% | [4] 6.8% | [5] 15.2% | [6] 32.5%

O=C(CCC(NC(=O)OCc1ccccc1)C(=O)OCc1ccccc1)Nc1cccc(OCc2ccccc2)c1 (configuration not stated)
inactive: [1] -16.2% | [2] -18.1% | [3] -1.15% | [4] -23.6% | [5] -20% | [6] -27.4%

CCCCCCCCCCCCOc1ccccn1
inactive: [1] -11.2% | [2] -33.6% | [3] -7.65% | [4] -7.45% | [5] -11.6% | [6] -4.55%

COc1cc(OC)c(-c2oc3ccccc3c(=O)c2O)c(OC)c1
inactive: [1] -9.5% | [2] 12.7% | [3] 2.4% | [4] -13.2% | [5] 4.65% | [6] -5.45%

C/C(=N\N=C(/C)c1ccc(O)cc1O)c1ccc(O)cc1O
inactive: [1] 13.7% | [2] 12.7% | [3] -3.5% | [4] 6.15% | [5] 6.75% | [6] -3.35%

CCOC(=O)C(NC(=O)OCc1ccccc1)C(=O)O (configuration not stated)
inactive: [1] -22.9% | [2] -27.4% | [3] -14.3% | [4] 7.7% | [5] 5.35% | [6] -14.7%

C[N+]1(C)CCC[N+](C)(C)CC1
inactive: [1] -15.9% | [2] -7.75% | [3] 3.9% | [4] 16.2% | [5] 20.9% | [6] 6.4%
